EWS-Fli block: inhibitors of EWS/Fli oncoprotein transcriptional activity | A673 NR0B1-luciferase reporter, viability-normalised | inhibition, % at 12.6 µM | 350,000 compounds, 0.67% hits;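 active means mean inhibition of at least 50% after viability correction, with every replicate also passing that limit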;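 further: firefly luciferase signal divided by Alamar Blue viability fluorescence both relative to DMSO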
LGR2 antag: inhibitors of bursicon-induced Drosophila LGR2 receptor cAMP signaling; HEK293 LGR2, CRE-luciferase, bursicon-stimulated, 4 h; AID 720647; 380,000 compounds, 0.35% hits; inhibition, % at 9.99 µM;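 active means drop in luminescence signal, shown as inhibition above about 50% in the replicate tests, limit read from the data, passing the limit was not always enough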;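 further: agonist challenge used bursicon conditioned medium at about half maximal strength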
TWEAK-Fn14 inh: blocks TWEAK-Fn14 interaction in a reporter cell assay; TWEAK-stimulated Fn14 reporter cells, luciferase luminescence, 8 h; inhibition, % at 10 µM; 360,000 compounds, 2% hits; AID 1159606; in the data active means inhibition above about 50%
TROY signal inh: blocks TROY-dependent signaling in reporter cells; inhibition, % at 10 µM; 360,000 compounds, 0.98% hits; Q293 LMP1-TROYcd NF-kB luciferase reporter, 4 h;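 active means compounds whose plate-normalised and pattern-corrected inhibition of the luciferase reporter signal at the single screening dose is 50% or more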
PAX8 reporter: PAX8 transcriptional activity inhibition | inhibition, % at 12.6 µM | RMG-I TPO-luciferase reporter, SteadyGlo, 24 h | 360,000 compounds, 1.2% hits | AID 652154;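 active means mean replicate inhibition at least 60% with every replicate also reaching 60%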;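 further: luciferase light reporting Pax8 driven TPO promoter activity; plate controls were median of neutral control wells for no effect and mitoxantrone controls for full effect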
EBV LMP1 NFkB: Epstein-Barr LMP1 NF-kappaB reporter inhibition | LMP1-induced NF-kappaB luciferase reporter cells, luminescence | inhibition, % at 12.5 µM | 350,000 compounds, 0.69% hits | AID 504558; in the data active means inhibition above about 41%;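 further: 0% = neutral control wells and 100% = reference inhibitor control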
* = called active by the depositor; ? = inconclusive; . = no result shown. A selection: hits, their analogues and other compounds. The true share with any hit is near 3.1%.

SMILES	EWS-Fli block	LGR2 antag	TWEAK-Fn14 inh	TROY signal inh	PAX8 reporter	EBV LMP1 NFkB
Cc1ccc(S(=O)(=O)N(C)C[C@H]2OCCCC[C@H](C)Oc3ccc(NS(=O)(=O)c4ccc(F)cc4)cc3C(=O)N([C@@H](C)CO)C[C@@H]2C)cc1	26	8	.	.	72*	.
Cc1noc(C)c1S(=O)(=O)Nc1ccc2c(c1)C(=O)N([C@@H](C)CO)C[C@@H](C)[C@H](CN(C)S(=O)(=O)c1ccc(F)cc1)O2	5	0	.	.	.	.
C[C@H](CO)N1C[C@H](C)[C@H](CN(C)C)OCCCC[C@H](C)Oc2ccc(NC(=O)Nc3ccc(F)cc3)cc2C1=O	0	-13	.	.	-17	.
O=c1c(-c2ccccc2)c(O)c2cccc3c2n1CCC3	.	.	-3	18	.	-4
Cc1nc(-c2ccc(NC(=O)c3ccccc3)cc2)cs1	5	23	68*	19	-61	-7
CC(C)OC(=O)c1sc2nc(-c3ccccc3)ccc2c1N	-7	-63	91*	80*	.	-62
Cc1ccccc1N(C(=O)c1snc(C(N)=O)c1N)C(C)C(=O)NC1CCCCC1 (stereo not drawn)	-16	-5	8	10	6	2
C[C@@H]1CCCCO[C@@H](CN(C)S(=O)(=O)c2cn(C)cn2)[C@H](C)CN([C@@H](C)CO)C(=O)c2cc(NC(=O)c3ccccc3)ccc2O1	-16	-2	.	.	6	.
COc1ccccc1C#Cc1ccc2c(c1)O[C@@H](CN(C)C)[C@@H](C)CN([C@H](C)CO)S2(=O)=O	5	-13	.	.	.	.
N#C/C(=C\c1ccc(O)c([N+](=O)[O-])c1)c1nc2ccccc2s1	-12	-16	53*	50*	-13	1
COCCNC(=O)/C(C#N)=C/C=C/c1ccccc1[N+](=O)[O-]	23	0	46	-23	80*	-94
COc1ccc(CNC(=O)c2cccc3c(-c4cccnc4)coc23)cc1OC	17	-3	64*	50*	14	.
Cc1ccnc(NC(=O)c2cc3ccccc3oc2=O)c1	-67	-19	60*	-30	-128	-3
O=C(COC(=O)[C@H](Cc1c[nH]c2ccccc12)NC(=O)c1cccs1)NCc1ccccc1	8	15	7	2	66*	-12
COC(=O)COc1ccc(-c2nccc(-c3ccc(Br)cc3)n2)cc1	18	-3	7	-1	0	-8
COCC#Cc1cnc2c(c1)C(=O)N([C@H](C)CO)C[C@@H](C)[C@H](CN(C)Cc1ccc3c(c1)OCO3)O2	-1	-5	.	.	-27	.
N=c1c(C(=O)NC2CCCCC2)cc2c(=O)n3ccccc3nc2n1Cc1ccco1	8	5	85*	19	-16	5
C[C@@H]1CN([C@@H](C)CO)C(=O)c2cc(NS(=O)(=O)c3ccccc3)ccc2O[C@@H](C)CCCCO[C@H]1CN(C)Cc1ccc(C(F)(F)F)cc1	9	24	.	.	?	.
CC(C)NC(=O)N(C)C[C@@H]1Oc2ccc(N(C)C)cc2C(=O)N([C@@H](C)CO)C[C@@H]1C	4	21	.	.	-9	.
COc1ccc2c3c([nH]c2c1)[C@H](CO)N(C(=O)Cc1ccccc1)CC31CCN(C(=O)Cc2ccccc2)CC1	5	-11	.	.	.	.
Cc1ccc(Sc2ncnc(N)c2[N+](=O)[O-])cc1	.	9	43	14	4	9
COc1ccc(S(=O)(=O)Nc2cc3c(cc2C(C)=O)OCO3)cc1	55*	-4	2	1	14	-11
O=C(CSc1nc2ccccc2s1)NCc1ccc2c(c1)OCO2	.	-9	62*	11	12	31
Cn1cc(C=O)c(-c2ccc3c(c2)OCCCO3)n1	-70	11	71*	25	-98	-12
O=S(=O)(c1cccc(NC(=S)N2CCN(c3ccccc3F)CC2)c1)C(F)F	-7	18	51*	14	-2	-3
SMILES	EWS-Fli block	LGR2 antag	TWEAK-Fn14 inh	TROY signal inh	PAX8 reporter	EBV LMP1 NFkB
C[C@@H]1CN([C@@H](C)CO)C(=O)c2cccc(NC(=O)Nc3ccc(C(F)(F)F)cc3)c2O[C@@H]1CN(C)Cc1ccncc1	-9	-20	.	.	-16	.
C[C@H](CO)N1C[C@H](C)[C@@H](CN(C)S(=O)(=O)c2ccc(F)cc2)Oc2c(NC(=O)C3CC3)cccc2C1=O	9	5	.	.	1	.
O=C(C[C@@H]1C[C@@H]2c3cc(NC(=O)Nc4ccccc4)ccc3O[C@@H]2[C@@H](CO)O1)NCc1ccccn1	-4	0	.	.	4	.
COCCNc1nc(NCc2ccccc2F)c2sccc2n1	11	0	-19	19	16	.
COC(=O)c1cn[nH]c1NC(=S)Nc1ccc(Cl)c(Cl)c1	.	26	69*	73*	.	-184
O=C(Nc1ccc(N2CCCCC2)cc1)c1ccccn1	.	.	100*	87*	.	75*
COc1ccccc1C(=O)Nc1ccccc1SC(=O)c1ccccc1OC	6	-108	47	50*	-78	-21
O=C(O)Cn1cc(/C=c2/sc3nc4ccccc4n3c2=O)c2ccccc21	-151	-148	-24	35	-53	-49
O=C(C[C@@H]1C[C@@H]2c3cc(NC(=O)Nc4ccc(F)cc4)ccc3O[C@@H]2[C@H](CO)O1)NC1CCCCC1	-4	4	.	.	-8	.
Cc1cc2occ(CC(=O)N(C)CC(=O)Nc3c(C)cccc3C)c2cc1C	1	-15	-12	-8	1	6
C[C@@H]1CN([C@H](C)CO)C(=O)Cc2cc(NC(=O)CCCCCC(=O)Nc3ccccc3N)ccc2O[C@H]1CN(C)S(=O)(=O)c1cccs1	6	-5	.	.	-19	.
CN(C)c1cccc(C(=O)N/N=C/c2ccccc2F)c1	-45	86*	89*	56*	34	44*
c1ccc(NCCSc2nc3ccccc3s2)cc1	-7	14	-6	-38	-8	-3
CN(C)CCCN(C(=O)c1cc(Cl)sc1Cl)c1nc2cc3c(cc2s1)OCO3	.	-6	-43	-117	3	-13
O=[N+]([O-])c1ccccc1CCc1cnc(Cl)s1	-13	-3	58*	52*	-40	-3
Cc1ccc(Cn2c(C(C)Nc3nc(-c4ccc(F)cc4)cs3)nc3cc(Cl)c(Cl)cc32)cc1 (stereo not drawn)	1	-27	52*	45	8	4
COc1ccc2c(c1)C(CC(C)=O)N(c1ccc(-c3cccs3)cc1)C(c1ccsc1)=C2 (stereo not drawn)	18	-29	17	-39	64*	.
CO[C@H]1CN(C)C(=O)c2ccc(NC(=O)Cc3ccccc3)cc2OC[C@H](C)N(CC2CC2)C[C@@H]1C	0	11	.	.	.	.

Bioassay records from PubChem BioAssay.
